Data taken from the supplement of paper PMC13380429.
Values without a mark were called inactive.

Tested on: Vero E6 infected with SARS-CoV-2
Experiment: inhibition of SARS-CoV-2 cytopathic effect; higher = more antiviral protection, active = above 15
Conditions: 48 h

SMILES | inhibition of SARS-CoV-2 cytopathic effect (1 nM) | inhibition of SARS-CoV-2 cytopathic effect (8.33 nM) | inhibition of SARS-CoV-2 cytopathic effect (100 nM) | inhibition of SARS-CoV-2 cytopathic effect (833.33 nM) | inhibition of SARS-CoV-2 cytopathic effect (10000 nM)
O=C(Cc1ccc(Cl)c(Cl)c1)N1CCCC[C@@H]1CN1CCCC1 | -0.96% | 2.64% | 1.57% | -0.63% | -4.8%
CCCN1CCCC[C@H]1C(=O)Nc1c(C)cccc1C [ropivacaine] | 1.32% | 1.42% | 2.5% | 3.09% | -1.63%
C=C[C@H]1CN2CC[C@H]1CC2C(OC(=O)OCC)c1ccnc2ccc(OC)cc12 (stereo in doubt) [quinine-ethyl-carbonate] | 0.47% | 2.1% | 0.07% | 6.66% | 5.77%
CNC(=O)c1ccccc1Sc1ccc2c(/C=C/c3ccccn3)n[nH]c2c1 [axitinib] | -0.21% | -0.79% | 0.55% | 2.32% | 0.23%
CN(C)CCc1c[nH]c2ccc(CS(=O)(=O)N3CCCC3)cc12 [almotriptan] | -0.13% | 1.33% | -0.24% | 0.04% | -2.87%
NC(N)=Nc1nc(CSCCN/C=N/S(=O)(=O)c2ccc(Br)cc2)cs1 [ebrotidine] | -0.49% | 1.21% | 5.48% | -0.19% | -2.58%
Cc1ccccc1C(=O)c1ccc(Nc2ccc(Br)cc2N)cc1Cl | 1.98% | 1.13% | -4.39% | -0.22% | 3.01%
CC[C@]1(O)C[C@@H]2CN(CCc3c([nH]c4ccccc34)[C@@](C(=O)OC)(c3cc4c(cc3OC)N(C)[C@H]3[C@@](O)(C(N)=O)[C@H](O)[C@]5(CC)C=CCN6CC[C@]43[C@@H]65)C2)C1 [vindesine] | 0.4% | 0.16% | -1.63% | 0.62% | -2.18%
CN1CCN(c2c(F)cc3c(=O)c(C(=O)O)cn(CCF)c3c2F)CC1 [fleroxacin] | -1.94% | -0.15% | 1.24% | 0.81% | -1.08%
C[C@]12CCC(=O)C(O)=C1CC[C@@H]1[C@@H]2CC[C@]2(C)C(=O)CC[C@@H]12 [formestane] | -6.07% | -1.52% | 4.22% | 6.78% | -1.65%
CCc1cc(Cl)c(OC)c(C(=O)NC[C@@H]2CCCN2CC)c1O [eticlopride] | -0.43% | -0.67% | 1.17% | 0.92% | 3.78%
CSc1ccc(C(=O)c2[nH]c(=O)[nH]c2C)cc1 [enoximone] | -4.27% | -5.05% | -6.45% | -4.44% | -2.39%
CCCCc1nc(-c2ccc(OCCCN(CC)CC)cc2)cn1-c1ccc(Oc2ccc(Cl)cc2)cc1 [azeliragon] | 0.74% | -0.49% | 1.43% | 1.68% | -13.2%
O=C(O)c1ccc(N2C(=O)/C(=C/c3ccc(-c4ccc([N+](=O)[O-])cc4)o3)C=C2c2ccccc2)cc1 | -2.98% | -0.14% | 1.72% | -6.51% | -0.18%
c1cc(-c2cnn3cc(-c4ccc(N5CCNCC5)cc4)cnc23)c2cccnc2c1 | -0.58% | -1.57% | -4.29% | -2.22% | 6.47%
C[C@@]12CCc3occc3[C@H]1CC[C@@]13C[C@@H](CC[C@H]12)[C@@](O)(CO)C3 [cafestol] | -4.07% | -1.86% | 2% | 2.62% | 1.59%
CC(C)CCC[C@@H](C)[C@H]1CC[C@H]2[C@@H]3CCC4=CC(=NO)CC[C@]4(C)[C@H]3CC[C@]12C [olesoxime] | -0.01% | 0.28% | -0.33% | -0.32% | 3.9%
Cn1c(CNc2ccc(C(=N)N)cc2)nc2cc(C(=O)N(CCC(=O)O)c3ccccn3)ccc21 [dabigatran] | -0.46% | 1.73% | -0.12% | 0.58% | 3.34%
Cc1cc(CCCOc2c(C)cc(-c3noc(C(F)(F)F)n3)cc2C)on1 [pleconaril] | 2.59% | 0.33% | -1.07% | 0.02% | -1.34%
CC(=O)O[C@@H]1C[C@H]2C(C)(C)C(=O)C=C[C@]2(C)[C@H]2CC[C@@]3(C)[C@H](c4ccoc4)OC(=O)[C@H]4O[C@]43[C@@]21C [gedunin] | -1.35% | -1.68% | -1.07% | 6.09% | 19% (active)

SMILES | inhibition of SARS-CoV-2 cytopathic effect (1 nM) | inhibition of SARS-CoV-2 cytopathic effect (8.33 nM) | inhibition of SARS-CoV-2 cytopathic effect (100 nM) | inhibition of SARS-CoV-2 cytopathic effect (833.33 nM) | inhibition of SARS-CoV-2 cytopathic effect (10000 nM)
N#Cc1cccc(-c2nc(-c3cccnc3)no2)c1 | -1.62% | 0.72% | -0.15% | -1.08% | 2.85%
COc1cc(C=O)ccc1O [vanillin] | 1.74% | 0.89% | 1.04% | -1.54% | -2.8%
COc1c(Nc2ccc(S(C)(=O)=O)nc2C)ncnc1OC1CCN(C(=O)OC(C)C)CC1 | -1.98% | 0.8% | 0.06% | -1.17% | -1.76%
O=C(/C=C/c1ccc2c(c1)OCO2)N1CCCCC1 [ilepcimide] | 0.84% | 0.26% | 1.04% | -1.12% | 0.82%
COc1cc2nc(N3CCCN(C)CC3)nc(NC3CCN(Cc4ccccc4)CC3)c2cc1OC | 0.59% | 0.41% | -2.3% | 1.53% | 11.7%
CCN(CC)S(=O)(=O)c1ccc(C(=O)O)cc1 [etebenecid] | -3.2% | 1.54% | 0.48% | 1.89% | 2.73%
Nc1ncc2c(n1)CC(c1ccco1)CC2=O (stereo not given) | 2.9% | 3.51% | 2.68% | 4.74% | 3.17%
O=C(c1cncc(Br)c1)N1CCC(N2CCCC2)CC1 | -1.15% | -2.01% | -1.71% | -4.94% | 0.82%
COc1ccc([C@]2(C#N)CC[C@@H](C(=O)O)CC2)cc1OC1CCCC1 [cilomilast] | -1.82% | -3.26% | -2.36% | -1.23% | -0.83%
Cc1ccc(C(=O)c2cc(O)c(O)c([N+](=O)[O-])c2)cc1 [tolcapone] | -5.06% | -3.82% | -4.1% | 0.66% | 1.15%
CC(C)(S)C(N)C(=O)O (stereo in doubt) [penicillamine-(racemic)] | -0.3% | -1.45% | -0.335% | -1.03% | -0.18%
CCc1cccc(CC)c1NC(=O)N1Cc2[nH]nc(NC(=O)c3ccc(N4CCN(C)CC4)cc3)c2C1 | -4.07% | 1.98% | 1.34% | 1.38% | -0.02%
Cc1cc(CN)cc(C)c1NC(=O)c1ccc(-c2cc(Cl)ccc2Cl)o1 | -1.09% | 1.98% | 3.29% | -1.5% | 66.2% (active)
CC(=O)Nc1c(I)c(C(=O)O)c(I)c(N(C)C(C)=O)c1I [metrizoic-acid] | -1.11% | 0.34% | 0.21% | 2.48% | 1.65%
Cc1cc(C#N)cc(C)c1Oc1nc(Nc2ccc(C#N)cc2)nc(N)c1Br [etravirine] | -0.95% | -0.81% | -2.15% | -5.24% | -2.04%
CS(=O)(=O)N1CCc2c(-c3cnc(N)nc3)nc(N3CCOCC3)nc21 | -2.71% | 1.07% | 1.27% | -3.9% | -8.89%
NC(=O)OCC(COC(N)=O)c1ccccc1 [felbamate] | 1.11% | 3.53% | -0.7% | 1.06% | 0.03%
COc1cc(C(=O)N(CC[C@H]2CCCN2C)C/C(C)=C/c2ccccc2F)cc(OC)c1OC (racemic) | -0.69% | -1.9% | 1.94% | -0.01% | -1.76%
Cc1nc2ccccc2c(-c2ccc3c4c(ccnc24)CCO3)c1[C@H](OC(C)(C)C)C(=O)O | -1.93% | -2.73% | -4.38% | -4.78% | -3.59%
